This is part of a sample that, as a whole, favours compounds with a hit. Of some 79,000 tested, about 15% had one in any assay. Active and inactive are the calls of the source. Rule as the data show it: active = growth inhibition above about 70%; inactive = the rest.
Tests used:
[1] = NCI Yeast Anticancer Drug Screen. Data for the wt2 strain (AID 169);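 also: 0% = growth of vehicle-treated yeast cultures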; conditions: S. cerevisiae wt2 strain growth inhibition, stronger effect = higher value
How it was run: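 This strain belongs to a panel of yeast strains with defined genetic alterations in DNA damage repair or cell cycle control. Compounds are applied, and growth inhibition is measured against vehicle-treated cultures.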

[2] = NCI Yeast Anticancer Drug Screen. Data for the mlh1 strain (AID 171);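 also: 0% = growth of vehicle-treated control cultures of the same strain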; conditions: S. cerevisiae mlh1 strain growth inhibition, stronger effect = higher value
How it was run: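 Growth of the mutant yeast strain after compound exposure, expressed as inhibition relative to vehicle-only controls.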

[3] = NCI Yeast Anticancer Drug Screen. Data for the sgs1 strain (AID 173);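 also: 0% = growth of vehicle-only control cultures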; conditions: S. cerevisiae sgs1 mutant, stronger effect = higher value
How it was run: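 Growth of a yeast strain bearing a defined genetic alteration is measured after compound treatment. Inhibition is expressed relative to vehicle-only controls.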

[4] = NCI Yeast Anticancer Drug Screen. Data for the mlh1 rad18 strain (AID 175); conditions: S. cerevisiae mlh1 rad18 strain growth inhibition, stronger effect = higher value
How it was run: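 Read-out is yeast growth inhibition, calculated against vehicle-only controls. The compound was applied to a strain engineered with DNA damage repair alterations.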

[5] = NCI Yeast Anticancer Drug Screen. Data for the rad52 strain (AID 147);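 also: 0% = growth of vehicle-treated control cultures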; conditions: S. cerevisiae rad52 mutant growth inhibition, stronger effect = higher value
How it was run: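 Compounds are applied to a genetically defined yeast strain lacking normal DNA damage repair, and inhibition of growth is expressed relative to cultures given vehicle only.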

[6] = NCI Yeast Anticancer Drug Screen. Data for the wt1 strain (AID 149);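 also: 0% = growth of vehicle-treated wt1 cultures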; conditions: S. cerevisiae wt1 strain (SPY 50644) growth inhibition, stronger effect = higher value
How it was run: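 wt1 strain grown with compound or vehicle; inhibition taken from the growth difference.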

[7] = NCI Yeast Anticancer Drug Screen. Data for the rad50EPP+ strain (AID 151);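 also: 0% = growth of vehicle-treated control cultures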; conditions: S. cerevisiae rad50 mutant strain, stronger effect = higher value
How it was run: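 Compounds were applied to the rad50EPP+ yeast strain, which bears a defined DNA repair alteration, and growth inhibition was determined relative to vehicle-treated cultures.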

[8] = NCI Yeast Anticancer Drug Screen. Data for the mgt1 strain (AID 153); conditions: S. cerevisiae mgt1 mutant growth inhibition, stronger effect = higher value
How it was run: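 Strain: mgt1 yeast, one of a set carrying defined DNA damage repair or cell cycle control alterations. Compound-treated growth compared with vehicle.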

[9] = NCI Yeast Anticancer Drug Screen. Data for the rad50 strain (AID 155);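 also: 0% = growth of vehicle-only cultures of the same strain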; conditions: S. cerevisiae rad50 strain growth inhibition, stronger effect = higher value
How it was run: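 DNA repair mutant yeast, compound exposure, growth read-out; inhibition is taken relative to vehicle.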

[10] = NCI Yeast Anticancer Drug Screen. Data for the mec2-1 strain (AID 157); conditions: S. cerevisiae mec2-1 strain, stronger effect = higher value
How it was run: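 Strain: mec2-1 (DNA repair/cell cycle alteration). Compound exposure, then growth measured; inhibition expressed relative to vehicle.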

[11] = NCI Yeast Anticancer Drug Screen. Data for the rad14 strain (AID 159);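 also: 0% = growth of vehicle-treated control cultures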; conditions: S. cerevisiae rad14 strain growth inhibition, stronger effect = higher value
How it was run: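 DNA repair-defective yeast, compound-exposed; % growth inhibition derived by comparison with vehicle-treated controls.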

[12] = NCI Yeast Anticancer Drug Screen. Data for the sgs1 mgt1 strain (AID 161);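 also: 0% = growth of cultures given vehicle only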; conditions: S. cerevisiae sgs1 mgt1 strain, stronger effect = higher value
How it was run: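 Read-out: growth inhibition vs vehicle controls. Cells: mutant yeast strain deficient in DNA damage repair.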

[13] = NCI Yeast Anticancer Drug Screen. Data for the CLN2oe strain (AID 163);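 also: 0% = growth of vehicle-only control cultures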; conditions: S. cerevisiae CLN2oe strain, stronger effect = higher value
How it was run: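 Growth of a genetically modified yeast strain is measured after compound exposure and compared with cultures given vehicle alone.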

[14] = NCI Yeast Anticancer Drug Screen. Data for the cln2 rad14 strain (AID 165);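 also: 0% = growth equal to vehicle treated cultures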; conditions: S. cerevisiae cln2 rad14 strain, stronger effect = higher value
How it was run: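 Compounds are applied to the cln2 rad14 yeast strain, and growth is then compared with that of vehicle-treated cultures to give inhibition.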

[15] = NCI Yeast Anticancer Drug Screen. Data for the bub3 strain (AID 167); conditions: S. cerevisiae bub3 mutant strain, stronger effect = higher value
How it was run: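 In this screen, a yeast mutant lacking normal mitotic checkpoint function is challenged with compound. Relative growth versus vehicle gives the inhibition value.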

[16] = NCI Yeast Anticancer Drug Screen. Data for the rad18 strain (AID 177); conditions: S. cerevisiae rad18 mutant growth inhibition, stronger effect = higher value
How it was run: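 Growth of the mutant yeast strain after compound exposure, normalised to vehicle-only cultures.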

[17] = at 5.0 µM (retest, dose inferred, filed as 0.5)
[18] = at 50.0 µM (retest, dose inferred, filed as 5.0)

Measured: growth inhibition

O=C1C(=O)N(c2ccccc2)[C@@]2(c3ccccc3)C(=Nc3ccccc3)OC(c3ccccc3)=C12
active: [1]; at 11.0 µM 72% | [1]; at 33.0 µM 93% | [1]; at 100.0 µM 96% | [2]; at 33.0 µM 93% | [2]; at 100.0 µM 95% | [3]; at 11.0 µM 74% | [3]; at 33.0 µM 93% | [3]; at 100.0 µM 96%
inactive: [1]; at 1.2 µM -3% | [1]; at 3.7 µM -5% | [2]; at 1.2 µM -3% | [2]; at 3.7 µM -4% | [2]; at 11.0 µM 62% | [3]; at 1.2 µM -3% | [3]; at 3.7 µM 2% | [4]; [17] 1% | [4]; [18] -8% | [4]; at 50.0 µM 40.1%

CCC(/C=C/c1ccccc1)=N\Nc1ccc(Cl)cc1
inactive: [5]; at 1.2 µM -1% | [5]; at 3.7 µM 2% | [5]; at 11.0 µM -1% | [6]; at 1.2 µM 0% | [6]; at 3.7 µM -2% | [6]; at 11.0 µM -6% | [6]; at 33.0 µM 48% | [7]; at 1.2 µM 4% | [7]; at 3.7 µM 9% | [7]; at 11.0 µM 19% | [7]; at 33.0 µM 17% | [7]; at 100.0 µM 19% | [8]; at 1.2 µM -4% | [8]; at 3.7 µM 4% | [8]; at 11.0 µM 7% | [8]; at 33.0 µM 5% | [8]; at 100.0 µM 50% | [9]; at 1.2 µM 3% | [9]; at 3.7 µM 9% | [9]; [17] 2% | [9]; at 11.0 µM 12% | [10]; at 1.2 µM 0% | [10]; at 3.7 µM 5% | [10]; [17] -3% | [10]; at 11.0 µM 9% | [10]; at 33.0 µM 6% | [10]; at 100.0 µM 52% | [11]; at 1.2 µM 0% | [11]; at 3.7 µM 0% | [11]; at 11.0 µM 3% | [11]; at 33.0 µM 0% | [12]; [17] 2% | [13]; at 1.2 µM -1% | [13]; at 3.7 µM 1% | [13]; at 11.0 µM 8% | [13]; at 33.0 µM 8% | [13]; at 100.0 µM 48% | [14]; [17] 5% | [14]; [18] 38% | [15]; at 1.2 µM -2% | [15]; at 3.7 µM 2% | [15]; [17] 3% | [15]; at 11.0 µM 5% | [15]; at 33.0 µM 32% | [15]; at 100.0 µM 51% | [1]; at 1.2 µM -4% | [1]; at 3.7 µM -9% | [1]; at 11.0 µM -4% | [2]; at 1.2 µM -2% | [2]; at 3.7 µM 4% | [2]; at 11.0 µM 4% | [2]; at 33.0 µM 2% | [2]; at 100.0 µM 52% | [3]; at 1.2 µM -3% | [3]; at 3.7 µM -4% | [3]; at 11.0 µM -1% | [4]; [17] 7% | [16]; at 1.2 µM -3% | [16]; at 3.7 µM 1% | [16]; at 11.0 µM 3%
active: [5]; at 33.0 µM 86% | [5]; at 100.0 µM 93% | [6]; at 100.0 µM 93% | [9]; at 33.0 µM 77% | [9]; [18] 83% | [9]; at 50.0 µM 97.6% | [9]; at 100.0 µM 93% | [10]; [18] 80% | [10]; at 50.0 µM 85.5% | [11]; at 100.0 µM 76% | [12]; [18] 81% | [12]; at 50.0 µM 86.5% | [14]; at 50.0 µM 89.5% | [15]; [18] 86% | [15]; at 50.0 µM 97.8% | [1]; at 33.0 µM 80% | [1]; at 100.0 µM 94% | [3]; at 33.0 µM 77% | [3]; at 100.0 µM 95% | [4]; [18] 91% | [4]; at 50.0 µM 96% | [16]; at 33.0 µM 79% | [16]; at 100.0 µM 95%
